This is a sample that favours compounds with a hit; in the whole collection about 1.2% have one here.
BJeLR lethal = BJeLR cell viability loss; BJeLR (HRASV12) viability, CellTiter-Glo ATP luminescence, 48 h; inhibition, % (concentration not given with the values); 0.17% of 300,000 active; AID 1554; in the data active = inhibition above about 50%; inconclusive = no clear call, values can overlap the other calls
PriA SSB inh = K. pneumoniae PriA-SSBct interaction inhibition. inhibition, % at 33 µM. 0.6% of 430,000 active. AID 1272365. AlphaScreen SSBct-PriA binding, biotinylated peptide; in the data active = inhibition mostly above about 37%, no sharp cut-off; inactive = mostly below about 20%;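 note: plate controls were negative control peptide for no effect and reference peptide for full effect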
PrP 5UTR inh = inhibition of PrP 5' UTR reporter expression; 0.35% of 340,000 active; cell-based PrP 5' UTR mRNA reporter, plate reader; inhibition, % (concentration not given with the values); AID 488862; in the data active = inhibition above about 52%; note: 0 = median of the neutral control wells
PrPC surface inh = reduces human prion protein on the cell surface; P04156; cell surface PrPC, TR-FRET read-out; inhibition, % at 13.8 µM; 0.43% of 370,000 active; AID 720596; in the data active = inhibition above about 24%; note: 0% = median of the test wells and 100% = reference compound wells
SARS 3CLpro inh = SARS-CoV 3CLpro protease inhibition; AID 1706; inhibition, % at 6 µM; recombinant SARS-CoV 3CLpro, quenched FRET peptide cleavage; 0.14% of 290,000 active; in the data active = inhibition above about 12%
PrP UTR cherry = prion 5' UTR mRNA inhibition, cherry-pick retest | shares compounds with PrP 5UTR inh | cell-based prion protein 5' UTR reporter, plate reader | inhibition, % at 2.5 µM | 48% of 1,100 active | AID 504592; in the data active = inhibition above about 54%; inconclusive = no clear call, values can overlap the other calls
Active calls of the source: *; u = inconclusive; x = not tested or not shown.

SMILES | BJeLR lethal | PriA SSB inh | PrP 5UTR inh | PrPC surface inh | SARS 3CLpro inh | PrP UTR cherry
O=C(NCC1(O)Cc2ccccc2C1)Nc1ccc(C(F)(F)F)cc1 | x | 2.0 | x | x | x | x
Cc1c(C)c2cc(Cl)c(OCC(=O)Nc3ccccn3)cc2oc1=O | x | x | x | -2.8 | x | x
O=C(c1ccccc1)c1cc(Cl)ccc1N=Cc1c(O)c2ccccc2oc1=O | x | -6.0 | x | x | x | x
C/C(=N\NC(=O)c1n[nH]c2c1CCC2)c1cccs1 | 24.4 | x | 75.9* | -2.6 | 2.0 | 73.0*
O=C(Nc1ccc(OCc2ccccc2Cl)cc1)c1cccnc1 | -1.8 | -7.2 | 65.9* | 12.7 | 1.4 | 71.2*
Cn1nc(-c2ccccc2NC(=O)Cn2ccc3ccccc32)ccc1=O | x | 1.0 | x | x | x | x
Cc1ccc(-c2cn3nc(C)c(C)nc3n2)cc1 | 6.6 | 0.4 | 67.0* | -30.7 | 3.8 | 64.5*
O=[N+]([O-])c1cccc2nc3ccccc3c(NCCCn3ccnc3[N+](=O)[O-])c12 | x | -2.8 | 87.1* | -13.3 | x | 95.2*
COc1cc(SC)ccc1C(=O)Nc1ccc(Cl)cn1 | -3.6 | -2.9 | 60.0* | 2.8 | 3.1 | 55.3*
COc1ccccc1[C@H]1C(c2cccc(Cl)c2)=NN(c2ccccc2)[C@@H]1CO | x | -27.4 | 71.6* | x | x | -5.1
CNS(=O)(=O)c1cc(Cl)ccc1Sc1ccccc1C(=O)O | -3.6 | -5.6 | -58.0 | 0.5 | 3.7 | x
O=C(NC(=S)N1CCOCC1)C12CC3CCC(CC(C3)C1)C2 | 3.2 | -9.4 | -23.6 | 10.2 | -3.5 | x
CC(/C=C1\SC(=O)N(CCCC(=O)O)C1=O)=C\c1ccccc1 | 1.2 | -7.4 | 83.2* | -1.1 | 0.8 | 86.3*
NC(=O)c1nsc(C(=O)N(CC(=O)NCc2ccc3c(c2)OCO3)C2CCCC2)c1N | 5.0 | -1.4 | 75.6* | -2.0 | 1.0 | -16.2
O=C(COc1ccc(Cl)cc1)NCC(=O)N/N=C/c1cccs1 | 6.0 | x | 63.1* | -3.8 | -2.4 | -6.2
O=C(/C=C/Nc1ccccc1Br)c1ccccn1 | 24.9 | -0.4 | 88.8* | -16.7 | 0.8 | 83.2*
COc1cc2c(c(OC)c1OC)-c1ccc(O)c(=O)cc1[C@@H](NC(C)=O)CC2 | x | -13.4 | -0.1 | -7.0 | x | x
CC(C)(C)c1ccc(-c2c(C(=O)O)c(C(=O)O)c3n2CSC3)cc1 | 10.4 | 3.7 | -28.8 | 7.5 | 7.5 | x
Nc1cnc(-c2ccccc2)nc1 | x | -20.0 | x | x | x | x
COc1cc(C2c3[nH]c4ccccc4c3CC3COC(=O)N32)cc(OC)c1O (stereo not given) | x | -3.5 | 58.6* | 4.0 | x | 89.7*
CC(=O)c1cccc(NC(=O)c2csc3c2CCCCC3)c1 | -4.1 | -11.3 | -21.3 | 11.3 | 2.7 | x
CC1(C)N=C(SCC(=O)Nc2ccc(F)c(Cl)c2)C(c2ccccc2)=N1 | x | -17.0 | x | x | x | x
CCCN(CCC)C(=O)c1ccc2c(=O)n(Cc3ccco3)c(=S)[nH]c2c1 | -0.9 | -8.4 | 82.8* | 1.3 | -3.1 | 17.3
CCCCOc1ccccc1-c1cc2c(SCC(=O)Nc3cccc(Cl)c3C)nccn2n1 | x | 1.0 | x | x | x | x
CCNC(=O)CC1C(=O)N(CC)C(=S)N1NC(=O)c1cccnc1 (stereo not given) | 4.3 | -12.2 | 80.3* | -1.1 | 1.7 | -7.8
SMILES | BJeLR lethal | PriA SSB inh | PrP 5UTR inh | PrPC surface inh | SARS 3CLpro inh | PrP UTR cherry
CC1CCCCN1CCCNC(=O)c1cc(Br)c(Br)[nH]1 (stereo not given) | 1.4 | 2.9 | 81.6* | -10.0 | -0.6 | 6.1
CCc1ccc(/C=C2\SC(=S)N(CCCC(=O)Nc3ccccn3)C2=O)cc1 | -9.5 | 2.2 | 57.2* | -1.6 | -9.0 | 55.1*
O=C(NCCc1cn2ccccc2n1)c1cc(COc2c(F)cccc2F)on1 | -1.6 | -3.4 | -14.5 | -2.1 | -1.8 | x
CCN(CC)S(=O)(=O)c1ccc(N2CCCC2)c(NC(=O)CN2C(=O)NC3(CCCC3)C2=O)c1 | -0.8 | -3.0 | 76.5* | -4.7 | x | 13.6
CC(=NNC(=S)Nc1ccc(C(C)C)cc1)c1ccc2c(c1)OCO2 | x | 5.5 | x | x | x | x
CC(=O)Nc1ccc(CN2CCCC(CCC(=O)NCc3ccccc3F)C2)cc1 (stereo not given) | 8.4 | -8.6 | 80.4* | -2.5 | 5.7 | -1.9
COc1ccc(-n2ncc3c(SCC(=O)N4CCN(c5ccccc5OC)CC4)ncnc32)cc1 | 1.0 | -7.7 | 63.7* | 7.8 | -3.4 | -26.4
Nc1ncnc2c(C3OC(CO)C(O)C3O)scc12 (stereo not given) | x | 0.5 | 57.6* | 54.9* | x | 81.6*
Cc1[nH]c(C(=O)NN=Cc2ccc(C(=O)O)cc2)c(C)c1C(=O)NN=Cc1ccc(C(=O)O)cc1 | x | -0.3 | x | x | x | x
O=C(Nc1c(Cl)cc2c(c1Cl)Cc1cc([N+](=O)[O-])ccc1-2)C(Cl)Cl | x | -13.7 | 81.9* | -4.7 | x | -5.9
CN(C)C=Nc1nc2ccccc2nc1N1CCCC1 | 8.3 | -2.5 | 54.2* | -9.4 | 0.5 | -3.1
Cc1nc2ncccn2c1-c1csc(Nc2ccc(N(C)C)cc2)n1 | 34.8 | 23.6 | 60.3* | 4.8 | 0.7 | 90.3*
COC(=O)Cc1ccc(NC(=O)c2ccc(C(C)(C)C)cc2)cc1 | 13.3 | 3.3 | 78.9* | 8.2 | -1.6 | 64.9*
COc1cc2c(c(OC)c1OC)-c1ccc(O)cc1C(NC(C)=O)CC2 (stereo not given) | x | -10.1 | 72.6* | 0.7 | x | 87.2*
CN(C)c1ccc(Nc2nc(N)c3ccccc3n2)cc1 | 32.8 | 62.7 | 77.4* | 13.9 | -4.5 | 62.1*
Cc1ccc(NC(=O)C2CCCN(S(=O)(=O)c3cnc[nH]3)C2)c(Br)c1 (stereo not given) | 1.1 | -5.1 | 73.1* | -7.0 | 3.1 | -0.9
Cn1c(=O)[nH]c(=O)c2c1nc(NC1CCCCC1)n2CC(O)c1ccccc1 (stereo not given) | x | -2.0 | x | x | x | x
O=C(O)CCC(=O)Nc1nnc(C(F)(F)F)s1 | x | -3.0 | -28.1 | 12.8 | 4.8 | x
Cc1ccc(-c2cc3onc(-c4ccccc4)c3c(=O)n2C)cc1 | x | 10.5 | 61.1* | 1.9 | x | 10.6
COc1ccc(CCNC(=O)CSc2nnc(-c3ccc(=O)n(C)c3)n2C)cc1OC | x | -8.0 | x | x | x | x
CCOc1ccc(NC(=O)c2cc(S(=O)(=O)N3CCOCC3)cn2C)cc1 | -4.7 | 0.8 | 50.7* | 9.8 | -2.5 | 27.6
O=C(N1CC(S(=O)(=O)c2ccc(Cl)cc2)C1)C1(c2cccs2)CCCC1 | x | 11.0 | x | x | x | x
O=[N+]([O-])c1ccc(N2Cc3ccccc3CS2(=O)=O)cc1 | x | -10.0 | x | x | x | x
COc1cc(/C=N/O)ccc1OCc1ccc(C(=O)O)cc1 | 14.1 | x | 88.0* | -1.7 | -2.0 | 91.1*
C[C@@H]1O[C@@H](O[C@H]2C[C@@H](O)[C@]3(CO)[C@H]4[C@H](O)C[C@]5(C)[C@@H](C6=CC(=O)OC6)CC[C@]5(O)[C@@H]4CC[C@]3(O)C2)[C@H](O)[C@H](O)[C@H]1O | 80.4* | -7.8 | 92.0* | x | 1.0 | 90.3*

Screening data as filed in PubChem BioAssay.
